In PubChem BioAssay AID1508601 (ICCB-Longwood Screening Facility, Harvard Medical School, 2020) one finds nuclei count, normalised and p53-positive nuclei, normalised data, which are given here for 8 compounds.

Where “and” joins values, the source holds several entries; their conditions need not be identical. Equal values may be shown once. The campaign covered roughly 5,700 compounds. About 85 (1%) were called active. Cut-off read from the data, not from the text of the source: active = p53-positive nuclei above about 36% (passing the limit was not always enough); inactive = the rest. Only a selection was taken, and actives are over-represented in it overall. Where a structure was tested more than once in an assay, its records may differ in their call.

The nature of assay [1]: p53 stabilisation in HPV-positive human cells, imaging, p53-positive nuclei imaging, 24 h, 48 h (AID 1508601). As to conditions: 24/48 h.
In assay [2] the target is Cellular tumor antigen p53 (Homo sapiens) (UniProt P04637). The assay is described as above. Conditions: 24/48 h, stronger effect = higher value.
[3] abbreviates: measured here: cell number at 24 h, Library stock concentration: 46 uM.
Setting [4] is: measured here: cell number at 24 h, Library stock concentration: 278 uM.
[5] abbreviates: measured here: cell number at 24 h, Library stock concentration: 1.67 mM.
Setting [6] is: measured here: cell number at 24 h, Library stock concentration: 3.33 mM.
Where [7] appears, read: measured here: cell number at 24 h, Library stock concentration: 10 mM.
Where [8] appears, read: measured here: cell number at 48 h, Library stock concentration: 46 uM.
Where [9] appears, read: measured here: cell number at 48 h, Library stock concentration: 278 uM.
The mark [10] stands for this setting: measured here: cell number at 48 h, Library stock concentration: 1.67 mM.
The mark [11] stands for this setting: measured here: cell number at 48 h, Library stock concentration: 3.33 mM.
Where [12] appears, read: measured here: cell number at 48 h, Library stock concentration: 10 mM.
[13] abbreviates: Library stock concentration: 46 uM.
The mark [14] stands for this setting: Library stock concentration: 278 uM.
[15] abbreviates: Library stock concentration: 1.67 mM.
Setting [16] is: Library stock concentration: 3.33 mM.
Where [17] appears, read: Library stock concentration: 10 mM.
Where [18] appears, read: measured here: p53 positive nuclei at 24 h, Library stock concentration: 46 uM.
Where [19] appears, read: measured here: p53 positive nuclei at 24 h, Library stock concentration: 278 uM.
Setting [20] is: measured here: p53 positive nuclei at 24 h, Library stock concentration: 1.67 mM.
The mark [21] stands for this setting: measured here: p53 positive nuclei at 24 h, Library stock concentration: 3.33 mM.
Setting [22] is: measured here: p53 positive nuclei at 24 h, Library stock concentration: 10 mM.
The mark [23] stands for this setting: measured here: cell number at 24 h, concentration not given here.
Setting [24] is: measured here: cell number at 48 h, concentration not given here.
Setting [25] is: measured here: p53 positive nuclei at 24 h, concentration not given here.

Sequence of Cellular tumor antigen p53 (Homo sapiens) (P04637 whole entry, looked up): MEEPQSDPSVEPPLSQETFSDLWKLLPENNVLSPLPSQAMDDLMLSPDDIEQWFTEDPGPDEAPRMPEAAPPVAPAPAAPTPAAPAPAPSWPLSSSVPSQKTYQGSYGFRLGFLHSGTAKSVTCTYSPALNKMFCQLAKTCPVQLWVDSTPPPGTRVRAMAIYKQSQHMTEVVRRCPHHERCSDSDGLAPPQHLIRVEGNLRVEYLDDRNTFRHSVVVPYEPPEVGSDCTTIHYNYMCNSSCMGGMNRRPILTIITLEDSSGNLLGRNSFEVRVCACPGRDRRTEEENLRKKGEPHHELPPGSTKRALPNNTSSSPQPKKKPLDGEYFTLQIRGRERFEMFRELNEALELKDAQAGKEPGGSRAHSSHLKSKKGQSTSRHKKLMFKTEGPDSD

For `Cc1cc(OCCCS(C)(=O)=O)cc(C)c1-c1cccc(COc2ccc3c(c2)OCC3CC(=O)O)c1` (stereo not given), the nuclei count, normalised worked out at 101% in assay [1] (setting [3]); 107% in assay [1] (setting [4]); 104% in assay [1] (setting [5]); 125% in assay [1] (setting [6]); 103% in assay [1] (setting [7]); 105% in assay [1] (setting [8]). Also, the nuclei count, normalised in assay [1] (setting [9]) worked out at 104%; in assay [1] (setting [10]) it was 104%; in assay [1] (setting [11]), 119%; in assay [1] (setting [12]), 103%. In addition, the p53-positive nuclei, normalised in assay [2] (setting [13]) was -0.0206% (inactive); in assay [2] (setting [14]), -0.0568% (inactive); in assay [2] (setting [15]), -0.0557% (inactive); in assay [2] (setting [16]), -0.149% (inactive); in assay [2] (setting [17]), 0.322% (inactive); in assay [2] (setting [18]), -0.152%. Further, the p53-positive nuclei, normalised in assay [2] (setting [19]) is 0.151%; in assay [2] (setting [20]), -0.156%; in assay [2] (setting [21]), -0.546%; in assay [2] (setting [22]), -0.0299%.

`O=C(O)/C=C/CCCCCCCCC(=O)O`: the nuclei count, normalised in assay [1] (setting [23]) worked out at 111%; in assay [1] (setting [24]), 107%. The p53-positive nuclei, normalised in assay [2] (concentration not given here) was 0.0752% (inactive); in assay [2] (setting [25]), 0.0107%.

`C=C1C(=O)OC(CCCCCCCC)C1C(=O)O` (stereo not given): the nuclei count, normalised is 115% in assay [1] (measured here: cell number at 24 h, Library stock concentration: 500 nM); 107% in assay [1] (measured here: cell number at 24 h, Library stock concentration: 1.5 uM); 111% in assay [1] (measured here: cell number at 24 h, Library stock concentration: 4.6 uM); 112% in assay [1] (measured here: cell number at 24 h, Library stock concentration: 13.7 uM); 108% in assay [1] (measured here: cell number at 24 h, Library stock concentration: 41 uM); 110% in assay [1] (measured here: cell number at 24 h, Library stock concentration: 123 uM). The nuclei count, normalised was determined as 116% in assay [1] (measured here: cell number at 24 h, Library stock concentration: 370 uM); 116% in assay [1] (measured here: cell number at 24 h, Library stock concentration: 1.111 mM); 114% in assay [1] (measured here: cell number at 24 h, Library stock concentration: 3.333 mM); 106% in assay [1] (setting [7]); 112% in assay [1] (measured here: cell number at 48 h, Library stock concentration: 500 nM); 108% in assay [1] (measured here: cell number at 48 h, Library stock concentration: 1.5 uM). Besides, the nuclei count, normalised in assay [1] (measured here: cell number at 48 h, Library stock concentration: 4.6 uM) was found to be 109%; in assay [1] (measured here: cell number at 48 h, Library stock concentration: 13.7 uM), 110%; in assay [1] (measured here: cell number at 48 h, Library stock concentration: 41 uM), 105%; in assay [1] (measured here: cell number at 48 h, Library stock concentration: 123 uM) it was 108%; in assay [1] (measured here: cell number at 48 h, Library stock concentration: 370 uM), 116%; in assay [1] (measured here: cell number at 48 h, Library stock concentration: 1.111 mM) it was 114%. Also, the nuclei count, normalised in assay [1] (measured here: cell number at 48 h, Library stock concentration: 3.333 mM) is 112%; in assay [1] (setting [12]), 107%. Also, the p53-positive nuclei, normalised is 0.247% (inactive) in assay [2] (Library stock concentration: 500 nM); -0.0382% (inactive) in assay [2] (Library stock concentration: 1.5 uM); -0.0805% (inactive) in assay [2] (Library stock concentration: 4.6 uM); -0.0825% (inactive) in assay [2] (Library stock concentration: 13.7 uM); 0.00899% (inactive) in assay [2] (Library stock concentration: 41 uM); -0.155% (inactive) in assay [2] (Library stock concentration: 123 uM). The p53-positive nuclei, normalised in assay [2] (Library stock concentration: 370 uM) is 0.0153% (inactive); in assay [2] (Library stock concentration: 1.111 mM), -0.0515% (inactive); in assay [2] (Library stock concentration: 3.333 mM), 0.104% (inactive); in assay [2] (setting [17]) it was 0.0835% (inactive); in assay [2] (measured here: p53 positive nuclei at 24 h, Library stock concentration: 500 nM), -0.115%; in assay [2] (measured here: p53 positive nuclei at 24 h, Library stock concentration: 1.5 uM), 0.12%. Moreover, the p53-positive nuclei, normalised in assay [2] (measured here: p53 positive nuclei at 24 h, Library stock concentration: 4.6 uM) is -0.0584%; in assay [2] (measured here: p53 positive nuclei at 24 h, Library stock concentration: 13.7 uM), -0.0585%; in assay [2] (measured here: p53 positive nuclei at 24 h, Library stock concentration: 41 uM), 0.0028%; in assay [2] (measured here: p53 positive nuclei at 24 h, Library stock concentration: 123 uM), -0.115%; in assay [2] (measured here: p53 positive nuclei at 24 h, Library stock concentration: 370 uM) it was -0.0115%; in assay [2] (measured here: p53 positive nuclei at 24 h, Library stock concentration: 1.111 mM), 0.0471%. Moreover, the p53-positive nuclei, normalised in assay [2] (measured here: p53 positive nuclei at 24 h, Library stock concentration: 3.333 mM) was 0.103%; in assay [2] (setting [22]) it was -0.112%.

Turning to `Nc1ccccc1NC(=O)CCCCCCC(=O)Nc1ccccc1`, the nuclei count, normalised in assay [1] (setting [23]) was found to be 102%; in assay [1] (setting [24]), 99.7%. Also, the p53-positive nuclei, normalised in assay [2] (concentration not given here) is -0.185% (inactive); in assay [2] (setting [25]), -0.135%.

Turning to `O=C(CCCCCCC(=O)Nc1ccccc1)NO`, the nuclei count, normalised is 112% in assay [1] (measured here: cell number at 24 h, Library stock concentration: 80 uM); 108% and 112% in assay [1] (measured here: cell number at 24 h, Library stock concentration: 400 uM); 91.7% and 119% in assay [1] (measured here: cell number at 24 h, Library stock concentration: 2 mM); 78.1% in assay [1] (setting [6]); 48.6% and 60.7% in assay [1] (setting [7]); 97.6% in assay [1] (setting [23]). Besides, the nuclei count, normalised in assay [1] (measured here: cell number at 48 h, Library stock concentration: 80 uM) is 108% and 95.5%; in assay [1] (measured here: cell number at 48 h, Library stock concentration: 400 uM), 95.7% and 94.9%; in assay [1] (measured here: cell number at 48 h, Library stock concentration: 2 mM) it was 94.4% and 101%; in assay [1] (setting [11]) it was 74.5%; in assay [1] (setting [12]), 30.2% and 39.7%; in assay [1] (setting [24]) it was 95.7%. Besides, the p53-positive nuclei, normalised is 0.114% (inactive) and -0.578% (inactive) in assay [2] (Library stock concentration: 80 uM); -0.0686% (inactive) and -0.456% (inactive) in assay [2] (Library stock concentration: 400 uM); 1.4% (inactive) and -0.595% (inactive) in assay [2] (Library stock concentration: 2 mM); 4.65% (inactive) in assay [2] (setting [16]); 53.5% (active) and 27.2% (inactive) in assay [2] (setting [17]); 0.0822% (inactive) in assay [2] (concentration not given here). Further, the p53-positive nuclei, normalised in assay [2] (measured here: p53 positive nuclei at 24 h, Library stock concentration: 80 uM) is 0.178% and -0.162%; in assay [2] (measured here: p53 positive nuclei at 24 h, Library stock concentration: 400 uM), -0.0144% and -0.0685%; in assay [2] (measured here: p53 positive nuclei at 24 h, Library stock concentration: 2 mM), 2.42% and 0.0577%; in assay [2] (setting [21]), 8.5%; in assay [2] (setting [22]), 65.2% and 32.1%; in assay [2] (setting [25]), 0.00812%.

Turning to `Cc1ccc(NC(=O)CCCCCC(=O)Nc2ccccc2N)cc1`, the nuclei count, normalised in assay [1] (setting [23]) came to 111%; in assay [1] (setting [24]), 104%. Besides, the p53-positive nuclei, normalised in assay [2] (concentration not given here) is -0.139% (inactive); in assay [2] (setting [25]) it was -0.0721%.

For the compound `O=C(Nc1ccc2nccnc2c1)c1csc(Cc2ccccc2)n1`, the nuclei count, normalised in assay [1] (setting [23]) was 101%; in assay [1] (setting [24]) it was 102%. Also, the values for the p53-positive nuclei, normalised in assay [2] (concentration not given here) and in assay [2] (setting [25]) were 0.478% (inactive) and 0.426%, respectively.

`O=C(O)CCCCCCCCCCCNC(=O)NC12CC3CC(CC(C3)C1)C2`: the nuclei count, normalised in assay [1] (setting [3]) was 111%; in assay [1] (setting [4]) it was 105%; in assay [1] (setting [5]) it was 106%; in assay [1] (setting [7]), 101%; in assay [1] (setting [23]), 106%; in assay [1] (setting [8]), 111%. In addition, the nuclei count, normalised in assay [1] (setting [9]) worked out at 105%; in assay [1] (setting [10]), 103%; in assay [1] (setting [12]), 101%; in assay [1] (setting [24]) it was 113%. Besides, the p53-positive nuclei, normalised in assay [2] (setting [13]) is -0.188% (inactive); in assay [2] (setting [14]), 0.036% (inactive); in assay [2] (setting [15]) it was 0.0433% (inactive); in assay [2] (setting [17]) it was 0.0468% (inactive); in assay [2] (concentration not given here), -0.166% (inactive); in assay [2] (setting [18]), -0.135%. For the same compound, the p53-positive nuclei, normalised was -0.135% in assay [2] (setting [19]), 0.0415% in assay [2] (setting [20]), -0.0737% in assay [2] (setting [22]) and -0.144% in assay [2] (setting [25]).
